# Measurements published in PubChem BioAssay (NCATS).
# Where “and” joins values, the source holds several entries; their conditions need not be identical. Equal values may be shown once. Results filed as inconclusive are left out. Entries that show only a call come without a potency. Values without a mark were called inactive. Calls of active or inactive are those of the source. The call rests on the fitted dose curve; in most records, active means well fitted curve in the direction sought with a large enough effect; inconclusive means small, poorly fitted or top-dose-only effect, or another doubt; inactive means no such curve, though single readings can be large; an effect the other way counts as inactive or inconclusive. Peptide text beside a SMILES is read from it.
# Key:
# [1] = target: Cellular tumor antigen p53 (Homo sapiens) (UniProt P04637); test: Primary qHTS for small molecule compounds that upregulate eGFP-tagged delta133p53alpha (in N-terminal) cells. (AID 2060322); settings: NCI-H358 eGFP-delta133p53alpha fluorescence, 24 h; activation: stronger effect = higher value; further: nearly all actives have a fitted effect of over 75% in size; further: potency means the concentration at half of the fitted maximal effect; on activation: series mostly up to about 56 µM
# Summary of the method: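 NCI-H358 cells pre-induced 24 h with 10 ng/ml doxycycline to express N-terminal eGFP-delta133p53alpha, then dosed 24 h at 37C without doxycycline; fixed, Hoechst-stained, GFP intensity by laser scanning cytometry, normalized to DMSO (0%) and 57.5 uM 5-azacytidine (100%).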
# [2] = target: Aldehyde dehydrogenase, mitochondrial (Homo sapiens) (UniProt P05091); test: qHTS for Inhibitors of the Aldehyde Dehydrogenase Family (ALDH2) Primary screen (AID 2061308); further: nearly all actives have a fitted effect of over 55% in size
# [3] = target: Retinaldehyde dehydrogenase 3 (Homo sapiens) (UniProt P47895); test: qHTS for Inhibitors of the Aldehyde Dehydrogenase Family (ALDH1A3) Primary screen (AID 2061315)
# Sequence of Cellular tumor antigen p53 (Homo sapiens) (P04637 whole entry, looked up): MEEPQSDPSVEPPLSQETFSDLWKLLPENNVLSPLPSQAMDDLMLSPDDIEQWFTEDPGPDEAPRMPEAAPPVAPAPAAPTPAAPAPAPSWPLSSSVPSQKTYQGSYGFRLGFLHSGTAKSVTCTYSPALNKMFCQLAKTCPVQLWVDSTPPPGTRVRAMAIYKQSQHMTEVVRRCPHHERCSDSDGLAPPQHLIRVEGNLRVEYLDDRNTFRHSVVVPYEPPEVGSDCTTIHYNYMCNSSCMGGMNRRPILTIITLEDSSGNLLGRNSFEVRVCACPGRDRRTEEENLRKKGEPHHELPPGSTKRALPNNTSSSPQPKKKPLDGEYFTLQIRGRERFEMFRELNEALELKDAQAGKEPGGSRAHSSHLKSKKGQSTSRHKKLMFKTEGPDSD
SMILES,activation [1],Potency [2],Potency [3],Potency [1]
CC1CCC2(C(=O)O)CCC3(C)C(=CCC4C5(C)CCC(O)C(C)(C(=O)O)C5CCC43C)C2C1(C)O (configuration not stated),-8.4%,inactive,inactive,–
Nc1nc(Nc2ccc(S(N)(=O)=O)cc2)n(C(=S)Nc2c(F)cccc2F)n1,–,inactive,inactive,2.13 µM (active)
Cc1ccc(F)cc1S(=O)(=O)N[C@@H]1CCN(Cc2ccc(OC(C)C)cc2)C1,-2.39%,inactive,inactive,–
COC(=O)[C@]12C(=O)C(C)=C(O)[C@@]1(C)C(C)=CC1[C@@]34CC[C@@H](OC(C)=O)C(C)(C)C3[C@H](C[C@]12C)OC4=O (some centres not stated),2.29%,inactive,inactive,–
COC(=O)[C@H](Cc1ccc([N+](=O)[O-])cc1)NC(=O)c1cccc2ccccc12,11.5%,inactive,inactive,–
CCCCC(=O)N(Cc1ccc(-c2ccccc2-c2nn[nH]n2)cc1)C(C(=O)O)C(C)C (configuration not stated),0%,inactive,inactive,–
COC(=O)C(CC1(OC(=O)C(C)C)c2ccccc2N2C(=O)C(C)(C)N(O)C21)n1cnc2ccccc2c1=O (configuration not stated),3.05%,inactive,inactive,–
Cc1ccc(C2(COC(=O)C(C)C)CO2)c(OC(=O)C(C)C)c1 (configuration not stated),3.82%,inactive,inactive,–
O=C(O)C(Cc1ccccc1)NC(=O)C1CCCN1 (stereo not drawn) (H-Pro-Phe-OH; configuration not given here),-13.7%,inactive,inactive,–
CC(C)C(=O)O[C@@H]1[C@@H](O)[C@@H](O[C@H]2O[C@H](CO)[C@@H](O)[C@H](O)[C@H]2O)O[C@H](CO)[C@H]1O,3.82%,inactive,inactive,–
COc1cc(-c2cccc(O)c2)cc2c1OCO2,2.68%,inactive,inactive,–
COc1cc2ncnc(Nc3cccc(I)c3)c2cc1OC,–,inactive,inactive,12 µM (active)
O=C(CCCN1CC=C(n2c(=O)[nH]c3ccccc32)CC1)c1ccc(F)cc1,17.5% and 4.33%,inactive,inactive,–
CCNC(=O)C1OC(n2cnc3c(N)nc(NCCc4ccc(CCC(=O)O)cc4)nc32)C(O)C1O (configuration not stated),-5.73%,inactive,inactive,–
C=C1CCC2(OC1)OC1CC3C4CC=C5CC(O)CC(O[C@@H]6OC[C@H](OC(=O)C(O)C(C)CC)[C@H](O)[C@H]6O[C@@H]6O[C@@H](C)[C@H](O)[C@@H](O)[C@H]6O)C5(C)C4CCC3(C)C1C2C (some centres not stated),11.6%,inactive,inactive,–
C[C@]12CCC[C@](C)(C(=O)O)C1CCC13C=C(CO)C(CCC12)C3 (some centres not stated),-24.4%,inactive,inactive,–
C=C1C[C@]23C[C@H]1CC[C@H]2[C@@]12CC[C@H](O)[C@@](C)(C(=O)O1)[C@H]2[C@@H]3C(=O)O,5.34%,inactive,inactive,–
CNS(=O)(=O)c1ccccc1Nc1nc(Nc2ccc(N3CCN(C)CC3)cc2OC)ncc1Cl,–,inactive,inactive,21.3 µM (active)
Cc1ccc(Sc2cncc3sc(C(N)=O)cc23)cc1,-17.7%,inactive,inactive,–
C[C@@H]1C(=O)O[C@H]2[C@H]1CC[C@@]1(C)C(=O)C=C[C@](C)(O)[C@H]21,1.79%,inactive,inactive,–
C[C@@H]1C(=O)O[C@H]2[C@H](O)C34[C@H]5C[C@@H](C(C)(C)C)C36[C@@H](OC(=O)[C@@H]6O)O[C@@]4(C(=O)O5)[C@@]12O (some centres not stated),0.763%,inactive,inactive,–
C=C1CC[C@@]2(OC1)O[C@H]1CC3C4CC=C5C[C@@H](O[C@@H]6O[C@@H](C)[C@H](O)[C@@H](O)[C@H]6O)C[C@@H](O[C@@H]6O[C@H](C)[C@H](O)[C@H](O)[C@H]6O[C@@H]6O[C@@H](C)[C@H](O)[C@@H](O)[C@H]6O)[C@]5(C)C4CC[C@]3(C)[C@H]1[C@@H]2C (some centres not stated),-4.58%,inactive,inactive,–
CC1OC(OC2C(O)C(OC3CCC4(C)C(CCC5(C)C4CC=C4C6CC(C)(COC7OC(CO)C(O)C(O)C7O)CC(O)C6(C)CCC45C)C3(C)C)OC(C(=O)O)C2O)C(O)C(O)C1OC1OCC(O)C(O)C1O (configuration not stated),-4.46%,inactive,inactive,–
C=C(C(=O)O)C1CC(O)C2(C)CCCC(=C)C2C1 (configuration not stated),3.82%,inactive,inactive,–
